According to paper PMC5540273 (PLoS ONE, 2017):

How the values were obtained:
Settings in all cases: concentration: 1 μM, replicates: in singlicate; n = 1
[1] = test system: RPS6KA4(Kin.Dom.1-N-terminal)
[2] = test system: RPS6KA4(Kin.Dom.2-C-terminal)
[3] = test system: RPS6KA5(Kin.Dom.1-N-terminal)
[4] = test system: RPS6KA5(Kin.Dom.2-C-terminal)
[5] = test system: T1, RSK1(Kin.Dom.1-N-terminal)
T1 construct: gene RPS6KA1

[6] = test system: T2, RSK1(Kin.Dom.2-C-terminal)
T2 construct: gene RPS6KA1

[7] = test system: T3, RSK2(Kin.Dom.1-N-terminal)
T3 construct: gene RPS6KA3

[8] = test system: T4, RSK2(Kin.Dom.2-C-terminal)
T4 construct: gene RPS6KA3

[9] = test system: T5, RSK3(Kin.Dom.1-N-terminal)
T5 construct: gene RPS6KA2

[10] = test system: T6, RSK3(Kin.Dom.2-C-terminal)
T6 construct: gene RPS6KA2

[11] = test system: T7, RSK4(Kin.Dom.1-N-terminal)
T7 construct: gene RPS6KA6

[12] = test system: T8, RSK4(Kin.Dom.2-C-terminal)
T8 construct: gene RPS6KA6

[13] = test system: S6K1
[14] = test system: SBK1
[15] = test system: SGK2
[16] = test system: SGK3
[17] = test system: SGK
[18] = test system: SIK2
[19] = test system: SIK
[20] = test system: SLK
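Note: KINOMEscan kinase panel screen.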

Compound | %Inh [1] | %Inh [2] | %Inh [3] | %Inh [4] | %Inh [5] | %Inh [6] | %Inh [7] | %Inh [8] | %Inh [9] | %Inh [10] | %Inh [11] | %Inh [12] | %Inh [13] | %Inh [14] | %Inh [15] | %Inh [16] | %Inh [17] | %Inh [18] | %Inh [19] | %Inh [20]
COc1cccc(C2=C(Nc3cccc(O)c3)C(=O)NC2=O)c1 [SB-390771] | 21% | 0% | 21% | 2% | 84% | 0% | 8% | 28% | 84% | 7% | 0% | 37% | 11% | 4% | 0% | 16% | 0% | 3% | 0% | 69%
O=C(Nc1n[nH]c2nc(-c3ccccc3O)ccc12)C1CC1 [SB-711880] | 0% | 7% | 0% | 0% | 4% | 0% | 54% | 0% | 11% | 31% | 51% | 28% | 26% | 0% | 31% | 8% | 30% | 58% | 0% | 49%
Cl.N#CCc1ccc(Nc2nccc(Nc3ccc(Oc4ccccc4)cc3)n2)cc1 [GW639905] | 0% | 0% | 0% | 0% | 1% | 0% | 0% | 16% | 4% | 0% | 0% | 0% | 0% | 13% | 0% | 90.1% | 0% | 0% | 0% | 0%
O=C(Nc1n[nH]c2nc(-c3ccccc3)ccc12)C1CC1 [SB-708999] | 5% | 0% | 13% | 4% | 0% | 0% | 0% | 32% | 4% | 0% | 30% | 1% | 17% | 9% | 15% | 47% | 23% | 0% | 28% | 12%
Cl.O=C(Nc1ccc(Oc2ccc3[nH]c(NC(=O)c4ccco4)nc3c2)cc1)Nc1cc(C(F)(F)F)ccc1F [GW683134] | 16% | 0% | 14% | 6% | 0% | 16% | 3% | 3% | 54% | 9% | 0% | 13% | 45% | 3% | 14% | 0% | 0% | 0% | 0% | 83%
Cc1cccc(Nc2nc(NCCN)ncc2C(N)=O)c1 [GSK1292139] | 12% | 0% | 0% | 29% | 20% | 31% | 46% | 7% | 18% | 1% | 21% | 23% | 14% | 72% | 0% | 8% | 9% | 52% | 19% | 32%
O=C(Nc1c(F)cccc1F)c1cc(C(=O)c2ccccc2F)c[nH]1 [GSK1326180] | 8% | 0% | 4% | 0% | 5% | 0% | 1% | 24% | 0% | 10% | 1% | 0% | 0% | 52% | 18% | 5% | 11% | 0% | 0% | 0%
CCNC(=O)/C=C/c1n[nH]c2cc(Sc3ccccc3C(=O)NC)ccc12 | 8% | 21% | 4% | 0% | 24% | 15% | 8% | 0% | 8% | 34% | 17% | 24% | 18% | 0% | 0% | 46% | 0% | 55% | 44% | 23%
CNc1nccc(-c2ccc3c(N)n[nH]c3c2)n1 [GSK2206003] | 3% | 91.8% | 19% | 63% | 22% | 22% | 38% | 0% | 14% | 5% | 59% | 24% | 0% | 36% | 6% | 38% | 36% | 9% | 0% | 69%
O=C(Nc1n[nH]c2cc(-c3cccs3)ccc12)C1CC1 [SB-731284] | 0% | 11% | 0% | 0% | 8% | 0% | 41% | 0% | 0% | 0% | 39% | 13% | 61% | 13% | 0% | 37% | 18% | 0% | 0% | 0%
Cn1cc(-c2cnc(N)c3c(-c4ccc5c(c4)CCN5C(=O)Cc4ccccc4)csc23)cn1 [GSK2593074] | 1% | 38% | 0% | 2% | 9% | 42% | 0% | 9% | 0% | 7% | 0% | 18% | 16% | 0% | 6% | 0% | 21% | 9% | 42% | 69%
COc1ccc(NC(=O)c2ccoc2)cc1-c1ccc(C(=O)NCC2CC2)cc1 [GW810437] | 18% | 0% | 4% | 8% | 0% | 21% | 22% | 0% | 0% | 27% | 8% | 0% | 9% | 48% | 0% | 19% | 25% | 0% | 0% | 0%
O=C1NC(=O)C(c2ccccc2Cl)=C1Nc1cccc(Cl)c1 [SB-342409] | 16% | 0% | 2% | 0% | 75% | 9% | 19% | 31% | 100% | 0% | 0% | 9% | 7% | 8% | 0% | 5% | 0% | 0% | 5% | 96.5%
Cc1ccc(NC(=O)c2ccnc(N3CCCCC3)c2)cc1-c1ccc(C(=O)NCC2CC2)cc1 [GW775610] | 0% | 0% | 0% | 0% | 0% | 100% | 0% | 0% | 16% | 15% | 0% | 39% | 19% | 0% | 5% | 0% | 0% | 0% | 0% | 5%
Nc1ncnc2scc(-c3ccc(NC(=O)Cc4cc(F)ccc4F)cc3)c12.O=C(O)C(F)(F)F [SB-731254-M] | 21% | 15% | 8% | 0% | 0% | 14% | 15% | 0% | 0% | 6% | 17% | 18% | 46% | 27% | 27% | 23% | 18% | 11% | 5% | 28%
CN(c1ccc(F)c(NC(=O)c2cccc(OC(C)(C)C#N)c2Cl)c1)c1ccc2nc(NC(=O)C3CC3)sc2n1 | 0% | 0% | 11% | 6% | 0% | 1% | 0% | 59% | 0% | 0% | 4% | 0% | 1% | 18% | 0% | 2% | 0% | 39% | 97% | 14%
